Laboratory results reported in the supplement of paper PMC11732987, “Enantioselective OTUD7B fragment discovery through chemoproteomics screening and high-throughput optimisation” (Communications Chemistry, 2025).

What follows are molecules tested against T1, VCPIP1 (UniProt Q96JH7) (assay: log2 ratio of Biotin-Ahx-Ub-VS probe labelling (fragment/DMSO); higher = less target engagement (more negative = stronger competition), active = hit call of the paper (q ≤ 0.05, log2 ratio ≤ -1)). Details: compound concentration: 200 uM; treatment time: 3 h.
T1 sequence (whole entry): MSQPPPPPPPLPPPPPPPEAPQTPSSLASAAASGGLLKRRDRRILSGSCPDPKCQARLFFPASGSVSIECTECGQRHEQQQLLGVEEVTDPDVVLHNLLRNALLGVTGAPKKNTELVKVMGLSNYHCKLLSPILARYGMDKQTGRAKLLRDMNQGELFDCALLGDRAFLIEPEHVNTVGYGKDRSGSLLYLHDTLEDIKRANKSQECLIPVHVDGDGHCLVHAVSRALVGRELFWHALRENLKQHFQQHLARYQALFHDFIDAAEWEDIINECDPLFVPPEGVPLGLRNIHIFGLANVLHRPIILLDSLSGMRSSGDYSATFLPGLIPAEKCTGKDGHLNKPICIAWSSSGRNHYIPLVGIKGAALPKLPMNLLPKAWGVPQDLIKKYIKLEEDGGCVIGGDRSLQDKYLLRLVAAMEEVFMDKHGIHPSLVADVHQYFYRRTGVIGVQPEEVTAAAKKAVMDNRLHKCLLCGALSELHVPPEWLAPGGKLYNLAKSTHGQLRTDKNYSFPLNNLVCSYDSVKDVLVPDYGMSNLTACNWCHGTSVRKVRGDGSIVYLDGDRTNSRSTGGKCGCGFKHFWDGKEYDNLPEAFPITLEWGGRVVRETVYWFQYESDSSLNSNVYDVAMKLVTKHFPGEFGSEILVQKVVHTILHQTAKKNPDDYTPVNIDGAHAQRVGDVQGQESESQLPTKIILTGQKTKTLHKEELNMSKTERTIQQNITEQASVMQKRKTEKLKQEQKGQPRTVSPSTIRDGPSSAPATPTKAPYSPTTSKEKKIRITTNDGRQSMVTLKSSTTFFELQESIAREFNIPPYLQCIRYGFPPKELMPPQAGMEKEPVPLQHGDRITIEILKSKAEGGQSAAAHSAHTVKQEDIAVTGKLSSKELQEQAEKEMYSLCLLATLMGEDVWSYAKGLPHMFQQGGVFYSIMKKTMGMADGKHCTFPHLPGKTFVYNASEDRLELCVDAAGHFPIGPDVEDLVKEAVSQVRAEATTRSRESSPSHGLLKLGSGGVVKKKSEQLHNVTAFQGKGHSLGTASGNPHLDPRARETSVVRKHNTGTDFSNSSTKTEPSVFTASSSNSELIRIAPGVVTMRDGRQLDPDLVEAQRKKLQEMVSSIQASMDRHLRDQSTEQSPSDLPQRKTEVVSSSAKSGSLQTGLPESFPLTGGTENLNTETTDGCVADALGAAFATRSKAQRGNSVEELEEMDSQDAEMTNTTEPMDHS
Procedure: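 Competitive ABPP in HEK293T cell lysate. Lysates were treated with each chloroacetamide fragment at 200 µM for 3 h, then with Biotin-Ahx-Ub-VS (0.5 µM, 1 h), NeutrAvidin-enriched and analysed by diaPASEF LC-MS/MS. Protein LFQ was median-normalised; average log2 ratio is fragment/DMSO from an unpaired t-test (n=3 treated, n=44 DMSO). Hits: q ≤ 0.05, log2 ratio ≤ -1, unique peptides ≥ 2.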

Row | Structure (SMILES) | log2 ratio of Biotin-Ahx-Ub-VS probe labelling
1 | O=C(CCl)N1CCC(c2ccn[nH]2)C1 (stereo not given) | -0.333 (inactive)
2 | Cc1ccc(C)c(NC(=O)CCl)c1 | -1.52 (active)
3 | Cl.O=C(CCl)NCCc1ncc(F)cc1F | -1.69 (active)
4 | CN(C)C(=O)c1ccc(NC(=O)CCl)cc1 | -0.601 (inactive)
5 | CCC(NC(=O)CCl)c1ccc(Cl)cc1 (stereo not given) | -0.836 (inactive)
6 | O=C(CCl)N1CCOC2(CCC2)CC1 | -0.287 (inactive)
7 | CCN(Cc1ccc(C#N)cc1F)C(=O)CCl | -0.594 (inactive)
8 | CCCn1nccc1NC(=O)CCl | -0.41 (inactive)
9 | CC(C)n1nccc1NC(=O)CCl | -0.897 (inactive)
10 | Cl.O=C(CCl)N1CCC(n2nc3ccccc3n2)CC1 | -2.56 (active)
11 | O=C(CCl)NC1CCCCNC1=O (stereo not given) | -0.603 (inactive)
12 | O=C(CCl)NCCC1=CCCCC1 | -0.647 (inactive)
13 | O=C(CCl)N1CCN(C(=O)Nc2ccccc2)CC1 | -0.418 (inactive)
14 | O=C(CCl)NCC1(c2ccccc2)CC1 | -2.43 (active)
15 | CNC(=O)Cn1cc(NC(=O)CCl)cn1 | -0.495 (inactive)
16 | Cn1cc(CN(Cc2ccc(Cl)cc2)C(=O)CCl)cn1 | -0.623 (inactive)
17 | Cl.O=C(CCl)NCc1cc2c(nc1O)CCCC2 | -1.56 (active)
18 | COCC[C@@H](NC(=O)CCl)c1ccccc1 | -0.654 (inactive)
19 | Cc1ccn2cc(CNC(=O)CCl)nc2c1.Cl | -0.598 (inactive)
20 | Cc1ccc(CN(C)C(=O)CCl)o1 | -0.13 (inactive)

Row | Structure (SMILES) | log2 ratio of Biotin-Ahx-Ub-VS probe labelling
21 | O=C(CCl)Nc1cccc(C(=O)N2CCSCC2)c1 | -2.83 (inactive)
22 | CC(NC(=O)CCl)c1noc(Cc2ccccc2)n1 (stereo not given) | -1.42 (active)
23 | O=C(CCl)NCc1cccc(N2CCCC2=O)c1 | -1.04 (active)
24 | CN(Cc1nc2ccccc2[nH]1)C(=O)CCl.Cl | -0.467 (inactive)
25 | O=C(CCl)N1CCC(C(=O)N2CCCCCC2)CC1 | -0.246 (inactive)
26 | O=C(CCl)NCc1ccc2c(c1)OCO2 | -2 (active)
27 | Cl.O=C(CCl)NC1(c2ncccn2)CCC1 | -0.136 (inactive)
28 | COc1ccc(Cl)cc1NC(=O)CCl | -1.52 (active)
29 | O=C(CCl)NCc1cccc(F)c1 | -1.16 (active)
30 | Cc1cccc(N2CCC(NC(=O)CCl)C2=O)c1 (stereo not given) | -1.91 (active)
31 | CC(NC(=O)CCl)c1cccc(Cl)c1 (stereo not given) | -1.59 (active)
32 | C[C@@H](NC(=O)CCl)c1cccc(C#N)c1 | -0.466 (inactive)
33 | CS(=O)(=O)N1CCCN(C(=O)CCl)CC1 | -0.326 (inactive)
34 | Cc1ccc(CC(CO)CNC(=O)CCl)cc1 (stereo not given) | -2.23 (active)
35 | CN(C)C(=O)c1ccc(CNC(=O)CCl)cc1 | -0.952 (inactive)
36 | CC(NC(=O)CCl)c1cc2n(n1)CCCC2.Cl (stereo not given) | -0.662 (inactive)
37 | Cc1cnc2[nH]cc(CCNC(=O)CCl)c2c1 | -1.05 (active)
38 | O=C(CCl)NCCc1ccc(F)cc1 | -0.91 (inactive)
39 | Cc1ccc(CN(CCO)C(=O)CCl)cc1 | -0.862 (inactive)
40 | O=C(CCl)N(C1CCCC1)C1CCS(=O)(=O)C1 (stereo not given) | -0.0269 (inactive)
